Reference: the supplement of paper PMC9262897, “Low-cost anti-mycobacterial drug discovery using engineered E. coli” (Nature Communications, 2022)
Structures can show the parent of a compound that is named as a salt. ± gives the standard deviation of the averaged measurements.

How the values were obtained:
Assay in all cases: growth (OD600 after 10 h); higher = more growth (less inhibition)
[1] = tested on: E. coli TESEC Alr+ wild-type control; details: compound 0.1 mM; raw OD600 reference: median of DMSO wells 0.241, cell-free background 0.041
Procedure: (§1)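 TESEC Mtb Alr E. coli, or the Alr+ wild-type control, in 384-well plates with Prestwick library compounds at 0.1 mM and 1% DMSO, across arabinose induction levels of 1E3 to 1E7 nM. Growth is read as OD600 after 10 h at 37 °C in triplicate biological replicates.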

E. coli TESEC Mtb Alr [2] = details: compound 0.1 mM
Procedure: as §1

E. coli TESEC Mtb Asd = details: compound 0.1 mM
Procedure: (§2)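 TESEC E. coli strains in which the native enzyme is deleted and replaced by arabinose-inducible Mtb Asd, DapB, CysH or TrpD, each grown in its selective medium. Strains were screened against the Prestwick library at 0.1 mM and 1% DMSO in 384-well format at low and high arabinose induction. Growth is read as OD600 after 10 h in triplicate.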

E. coli TESEC Mtb DapB = details: compound 0.1 mM
Procedure: as §2

[3] = tested on: E. coli TESEC Alr+ wild-type control; details: compound 0.1 mM; raw OD600 reference: median of DMSO wells 0.49, cell-free background 0.052
Procedure: (§3)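 TESEC Mtb Alr E. coli (ΔaraC ΔtolC ΔentC Δalr ΔdadX, arabinose-inducible Mtb Alr) or the Alr+ wild-type control strain, grown in defined M9-fructose medium without D-alanine in 96-well plates with Prestwick library compounds at 0.1 mM and 1% DMSO. Low Alr induction is 0.1 µM arabinose and high induction is 10 mM arabinose.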

E. coli TESEC Mtb Alr [4] = details: compound 0.1 mM; remark: listed apart in the source
Procedure: as §3

[5] = arabinose 1000 nM, raw OD600 reference: median of DMSO wells 0.294, cell-free background 0.041
[6] = arabinose 10000 nM, raw OD600 reference: median of DMSO wells 0.264, cell-free background 0.041
[7] = arabinose 100000 nM, raw OD600 reference: median of DMSO wells 0.201, cell-free background 0.041
[8] = arabinose 1000000 nM, raw OD600 reference: median of DMSO wells 0.193, cell-free background 0.041
[9] = arabinose 10000000 nM, raw OD600 reference: median of DMSO wells 0.146, cell-free background 0.041
[10] = arabinose induction (level): High, raw OD600 reference: median of DMSO wells 0.331, cell-free background 0.041
[11] = arabinose induction (level): Low, raw OD600 reference: median of DMSO wells 0.417, cell-free background 0.041
[12] = arabinose induction (level): High, raw OD600 reference: median of DMSO wells […], cell-free background 0.041
[13] = arabinose induction (level): Low, raw OD600 reference: median of DMSO wells 0.227, cell-free background 0.041
[14] = arabinose 100 nM, raw OD600 reference: median of DMSO wells 0.413, cell-free background 0.052
[15] = arabinose 10000000 nM, raw OD600 reference: median of DMSO wells […], cell-free background 0.052

Structure (SMILES)	growth [1]	growth (E. coli TESEC Mtb Alr [2]; [5])	growth (E. coli TESEC Mtb Alr [2]; [6])	growth (E. coli TESEC Mtb Alr [2]; [7])	growth (E. coli TESEC Mtb Alr [2]; [8])	growth (E. coli TESEC Mtb Alr [2]; [9])	growth (E. coli TESEC Mtb Asd; [10])	growth (E. coli TESEC Mtb Asd; [11])	growth (E. coli TESEC Mtb DapB; [12])	growth (E. coli TESEC Mtb DapB; [13])	growth [3]	growth (E. coli TESEC Mtb Alr [4]; [14])	growth (E. coli TESEC Mtb Alr [4]; [15])
C#CCN[C@@H]1CCc2ccccc21 [Rasagiline]	0.224 ± 0.0077	0.281 ± 0.012	0.263 ± 0.011	0.19 ± 0.011	0.194 ± 0.023	0.142 ± 0.0024	0.245 ± 0.065	0.342 ± 0.075	0.186 ± 0.0077	0.243 ± 0.025	0.547 ± 0.014	0.421 ± 0.011	0.322 ± 0.0094
CC(C)[C@H]1CC[C@H](C(=O)N[C@H](Cc2ccccc2)C(=O)O)CC1 [Nateglinide]	0.181 ± 0.0028	0.277 ± 0.0054	0.246 ± 0.019	0.169 ± 0.0079	0.114 ± 0.0027	0.147 ± 0.0056	0.229 ± 0.039	0.23 ± 0.021	0.1583 ± 0.001	0.217 ± 0.06	0.6242 ± 0.0051	0.22 ± 0.16	0.284 ± 0.009
Nc1nc(N)nc(-c2cc(Cl)ccc2Cl)n1 [Irsogladine maleate]	0.238 ± 0.0051	0.298 ± 0.013	0.2393 ± 0.0018	0.207 ± 0.011	0.173 ± 0.0041	0.143 ± 0.0066	0.297 ± 0.072	0.406 ± 0.025	0.197 ± 0.019	0.211 ± 0.017	0.589 ± 0.1	0.402 ± 0.0076	0.357 ± 0.0079
Cc1cc(/C=C/c2ccc3cc(N(C)C)ccc3[n+]2C)c(C)n1-c1ccccc1 [Pyrvinium pamoate]	0.0976 ± 0.0031	0.0602 ± 0.0021	0.0614 ± 0.0072	0.0747 ± 0.009	0.0511 ± 0.00066	0.0872 ± 0.0092	0.071 ± 0.00096	0.0642 ± 0.0028	0.0704 ± 0.0048	0.0798 ± 0.011	0.141 ± 0.019	0.142 ± 0.013	0.162 ± 0.025
C[C@H](CS)C(=O)N1CCC[C@H]1C(=O)O [Captopril]	0.259 ± 0.003	0.291 ± 0.019	0.253 ± 0.012	0.198 ± 0.027	0.176 ± 0.0095	0.148 ± 0.011	0.358 ± 0.044	0.399 ± 0.027	0.187 ± 0.019	0.21 ± 0.027	0.475 ± 0.059	0.41 ± 0.0091	0.382 ± 0.021
CCN[C@H]1CN(CCCOC)S(=O)(=O)c2sc(S(N)(=O)=O)cc21 [Brinzolamide]	0.248 ± 0.012	0.282 ± 0.017	0.261 ± 0.0091	0.219 ± 0.03	0.182 ± 0.0056	0.135 ± 0.0031	0.259 ± 0.085	0.385 ± 0.11	0.202 ± 0.013	0.215 ± 0.011	0.579 ± 0.098	0.405 ± 0.0097	0.3104 ± 0.0022
CC(C)(C)C(=O)OCOC(=O)[C@@H]1N2C(=O)[C@@H](/N=C/N3CCCCCC3)[C@H]2SC1(C)C [Pivmecillinam hydrochloride]	0.184 ± 0.0062	0.249 ± 0.0036	0.282 ± 0.0063	0.326 ± 0.0058	0.191 ± 0.016	0.191 ± 0.021	0.323 ± 0.028	0.363 ± 0.022	0.218 ± 0.022	0.222 ± 0.024	0.509 ± 0.096	0.4196 ± 0.0028	0.344 ± 0.012
CC[C@H](C)[C@H](N)C1=N[C@H](C(=O)N[C@@H](CC(C)C)C(=O)N[C@H](CCC(=O)O)C(=O)N[C@H](C(=O)N[C@H]2CCCCNC(=O)[C@H](CC(N)=O)NC(=O)[C@@H](CC(=O)O)NC(=O)[C@H](Cc3cnc[nH]3)NC(=O)[C@@H](Cc3ccccc3)NC(=O)[C@H]([C@@H](C)CC)NC(=O)[C@@H](CCCN)NC2=O)[C@@H](C)CC)CS1 [Bacitracin]	0.306 ± 0.0084	0.324 ± 0.0095	0.252 ± 0.0038	0.387 ± 0.0099	0.176 ± 0.0086	0.214 ± 0.013	0.298 ± 0.05	0.269 ± 0.054	0.266 ± 0.033	0.243 ± 0.028	0.49 ± 0.073	0.421 ± 0.015	0.348 ± 0.028
